PubChem BioAssay (NCATS)
Records with an inconclusive call do not appear. The source made the active and inactive calls. Calls follow the shape of the dose curve; as a rule, active = well fitted cell-killing curve with a large enough effect; inconclusive = small, poorly fitted or top-dose-only effect, or effect the other way; inactive = flat fitted curve, though single readings scatter.

How the values were obtained:
Assay in all cases: Primary qHTS to identify gynecologic anti-cancer compounds using libraries of approved drugs and bioactive compounds (AID 1345084); also: nearly all actives have a fitted effect of over 55% in size
Details in all cases: Gynecologic cancer cell panel viability, ATPlite luminescence, 48 h; series mostly up to 57.5 µM
PA-1 = test system: PA-1
In short: (§1)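 ATP-based viability (ATPlite), 1,000 cells/well, 16 h pre-incubation, 48 h compound at 37 C, 5% CO2, 15 min RT before read.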

SKOV3 = test system: SKOV3
In short: as §1

Tov-21-G = test system: Tov-21-G
In short: as §1

Tov112D = test system: Tov112D
In short: as §1
% is scaled to controls: 0 for no effect and ±100 for the full control effect.

CC(=O)OCC1=CCC2C(C)(C)CCCC2(C)C12CCC(C)(CC(=O)O)O2 (centres undefined)
inactive: Potency (PA-1) | Potency (SKOV3) | Potency (Tov-21-G) | Potency (Tov112D)

O=C(OCC(O)CO[C@@H]1O[C@H](C(=O)O)[C@@H](O)[C@H](O)[C@H]1O)c1ccccc1 (some centres undefined)
inactive: Potency (PA-1) | Potency (SKOV3) | Potency (Tov-21-G) | Potency (Tov112D)

COC(=O)C1=COC(O[C@@H]2O[C@H](COC(=O)/C=C/c3ccc(O)cc3)[C@@H](O)[C@H](O)[C@H]2O)C2C(CO)=CCC12 (some centres undefined)
inactive: Potency (PA-1) | Potency (SKOV3) | Potency (Tov-21-G) | Potency (Tov112D)

C/C=C/C=C/C(O)=C1/C(=O)[C@]2(C)C3/C(=C(O)/C=C/C=C/C)C(=O)C4(C)C1[C@]1(C)O[C@@]4(O)[C@@]3(C)O[C@@]12O
inactive: Potency (PA-1) | Potency (SKOV3) | Potency (Tov-21-G) | Potency (Tov112D)

Nc1ccc(-n2nc(C(F)(F)F)cc2C(F)(F)F)cc1
inactive: Potency (PA-1) | Potency (SKOV3) | Potency (Tov-21-G) | Potency (Tov112D)

Cc1cc(C)c2nc(-c3ccccn3)cc(C(=O)Nc3ccc(S(=O)(=O)Nc4onc(C)c4C)cc3)c2c1
inactive: Potency (PA-1) | Potency (SKOV3) | Potency (Tov-21-G) | Potency (Tov112D)

Cc1cccc(-c2nn3c(c2-c2ccnc4ccc(C(N)=O)cc24)CCC3)n1
inactive: Potency (PA-1) | Potency (SKOV3) | Potency (Tov-21-G)

CC(O)C1CCC2C3CCC4CC(OC5OC(C(=O)O)C(O)C(O)C5O)CCC4(C)C3CCC12C (centres undefined)
inactive: Potency (PA-1) | Potency (SKOV3) | Potency (Tov-21-G) | Potency (Tov112D)

CC1OC(OC2C(OC3C(O[C@H]4CC[C@@]5(C)C(CC[C@]6(C)C5C(=O)CC5=C7CC(C)(C)CC(O)[C@]7(C)CC[C@]56C)C4(C)C)OC(C(=O)O)C(O)C3O)OCC(O)C2O)C(O)C(O)C1O (some centres undefined)
inactive: activity change, negative = cytotoxicity (PA-1) 14.2% [at 11.6 µM] | activity change, negative = cytotoxicity (SKOV3) 29.3% [at 11.6 µM] | activity change, negative = cytotoxicity (Tov-21-G) 4.68% [at 11.6 µM] | activity change, negative = cytotoxicity (Tov112D) 3.63% [at 11.6 µM]

NC[C@H]1CCC[C@@H](CNC(=O)[C@@H](Cc2c[nH]c3ccccc23)NC(=O)N2CCC3(C=Cc4ccccc43)CC2)C1
inactive: Potency (PA-1) | Potency (SKOV3) | Potency (Tov-21-G) | Potency (Tov112D)

O=C(NCCN1CCCC1)c1cc(-c2ccc(CN3CCOCC3)cc2)nc2ccc(F)cc12
inactive: Potency (PA-1) | Potency (SKOV3) | Potency (Tov-21-G) | Potency (Tov112D)

CC(=O)c1ccc(O[C@@H]2O[C@H](CO[C@@H]3OC[C@@H](O)[C@H](O)[C@H]3O)[C@@H](O)[C@H](O)[C@H]2O)cc1
inactive: Potency (PA-1) | Potency (SKOV3) | Potency (Tov-21-G) | Potency (Tov112D)

COC(O)(CC(C)C)C1Oc2cc(C)[nH]c(=O)c2O1 (centres undefined)
inactive: Potency (PA-1) | Potency (SKOV3) | Potency (Tov-21-G) | Potency (Tov112D)

CCC1OC(=O)C(C)CC(C)C(=O)/C(C)=C/C(C)C(=O)/C=C/C1(C)O (centres undefined)
inactive: Potency (PA-1) | Potency (SKOV3) | Potency (Tov-21-G) | Potency (Tov112D)

CC(CC(C)O[C@@H]1O[C@H](CO)[C@@H](O)[C@H](O)[C@H]1O)OC(=O)/C=C/c1ccc(O)cc1 (some centres undefined)
inactive: Potency (PA-1) | Potency (SKOV3) | Potency (Tov-21-G) | Potency (Tov112D)

C[C@@H]1O[C@@H](O[C@H]2[C@@H]3C=CO[C@@H](O[C@@H]4O[C@H](CO)[C@@H](O)[C@H](O)[C@H]4O)[C@@H]3[C@@]3(CO)O[C@@H]23)[C@H](O)[C@H](OC(=O)/C=C/c2ccc(O)cc2)[C@H]1OC(=O)/C=C/c1ccc(O)cc1
inactive: Potency (PA-1) | Potency (SKOV3) | Potency (Tov-21-G) | Potency (Tov112D)

C=C1C(O)CC2C(C(=O)O)=COC(OC3OC(CO)C(O)C(O)C3OC(=O)/C=C\c3ccc(O)cc3)C12 (centres undefined)
inactive: Potency (PA-1) | Potency (SKOV3) | Potency (Tov-21-G) | Potency (Tov112D)

CC(=O)OCC1OC(O[C@H]2CC[C@]34C[C@]35CC(O)[C@]3(C)[C@@H]([C@H](C)CC/C=C(\C)C(=O)O)C(O)C[C@@]3(C)C5CC[C@H]4C2(C)C)C(O)C(O)C1OC1OCC(O)C(O)C1O (some centres undefined)
inactive: activity change, negative = cytotoxicity (PA-1) -0.531% [at 11.6 µM] | activity change, negative = cytotoxicity (SKOV3) -12.1% [at 11.6 µM] | activity change, negative = cytotoxicity (Tov-21-G) 4.53% [at 11.6 µM] | activity change, negative = cytotoxicity (Tov112D) 2.89% [at 11.6 µM]

COc1c(C)c(OCC=C(C)C)cc2c1COC2=O
inactive: Potency (PA-1) | Potency (SKOV3) | Potency (Tov-21-G) | Potency (Tov112D)

CC(=O)OCC1OC(OC2COC(OC3COC(OC4C(OC5C(CO)OC(OC6CCC7(C)C(CCC8(C)C7CC=C7C9CC(C)(C)CCC9(C(=O)OC9OC(CO)C(O)C(O)C9OC9OCC(OC%10OCC(O)(CO)C%10O)C(O)C9O)C(O)CC78C)C6(C)C)C(O)C5O)OCC(O)C4O)C(O)C3O)C(O)C2O)C(OC(=O)/C=C/c2ccccc2)C(O)C1OC(C)=O (centres undefined)
inactive: activity change, negative = cytotoxicity (PA-1) -23.4% [at 6.55 µM] | activity change, negative = cytotoxicity (SKOV3) 14.7% [at 6.55 µM] | activity change, negative = cytotoxicity (Tov-21-G) -3.47% [at 6.55 µM] | activity change, negative = cytotoxicity (Tov112D) 9.27% [at 6.55 µM]
